Laboratory results as given in the supplement of paper PMC12282887.
± gives the standard deviation of the averaged measurements.

Columns and labels:
Assay in all cases: promoter activity interaction Z-score (Lux/OD deviation from empty-vector control); higher = stronger promoter induction by the compound
[1] = test system: E. coli BW25113 acrABp lux reporter
How it was run: (§1)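 Wild-type E. coli BW25113 and three single-gene deletion strains, each carrying a low-copy luxCDABE promoter reporter, were grown at 37°C in 40 µl LB Lennox per well of a 384-well plate. Every compound was applied at four 1:2 dilutions in biological duplicates, and OD600 and luminescence were read every 30 min for 12 h. Integration covered 0–8 h for wild type and 1–9 h for deletion strains, and wells under 10% of the median growth value were removed. Scores are Z-transformed residuals of growth-normalised luminescence fitted against a control.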

[2] = test system: E. coli BW25113 marRABp lux reporter
How it was run: as §1

[3] = test system: E. coli BW25113 micFp lux reporter
How it was run: as §1

[4] = test system: E. coli BW25113 ompFp lux reporter
How it was run: as §1

[5] = test system: E. coli BW25113 robp lux reporter
How it was run: as §1

[6] = test system: E. coli BW25113 soxSp lux reporter
How it was run: as §1

[7] = test system: E. coli BW25113 tolCp lux reporter
How it was run: as §1

[8] = 0.0012 µg/ml, genetic background: wild type
[9] = 0.0012 µg/ml, genetic background: ΔmarA
[10] = 0.0012 µg/ml, genetic background: Δrob
[11] = 0.0012 µg/ml, genetic background: ΔsoxS
[12] = 0.0024 µg/ml, genetic background: wild type
[13] = 0.0024 µg/ml, genetic background: ΔmarA
[14] = 0.0024 µg/ml, genetic background: Δrob
[15] = 0.0024 µg/ml, genetic background: ΔsoxS
[16] = 0.0048 µg/ml, genetic background: wild type
[17] = 0.0048 µg/ml, genetic background: ΔmarA
[18] = 0.0048 µg/ml, genetic background: Δrob
[19] = 0.0048 µg/ml, genetic background: ΔsoxS
[20] = 0.01 µg/ml, genetic background: wild type
[21] = 0.01 µg/ml, genetic background: ΔmarA
[22] = 0.01 µg/ml, genetic background: Δrob
[23] = 0.01 µg/ml, genetic background: ΔsoxS

With `CO/N=C(\C(=O)N[C@@H]1C(=O)N2C(C(=O)O)=C(COC(C)=O)CS[C@H]12)c1csc(N)n1` [Cefotaxime] the “promoter activity interaction Z-score” value [1, 8] was -0.284 ± 0.025, the “promoter activity interaction Z-score” value [1, 9] was 0.0868 ± 0.9 and the “promoter activity interaction Z-score” value [1, 10] was -0.103 ± 0.27. For the same molecule, the “promoter activity interaction Z-score” value [1, 11] was -0.098 ± 0.18, the “promoter activity interaction Z-score” value [1, 12] was -0.0863 ± 0.2 and the “promoter activity interaction Z-score” value [1, 13] was -0.059 ± 0.93. For the same molecule, the “promoter activity interaction Z-score” value [1, 14] was 0.00639 ± 0.18, the “promoter activity interaction Z-score” value [1, 15] was 0.118 ± 0.16 and the “promoter activity interaction Z-score” value [1, 16] was -0.23 ± 0.15. The “promoter activity interaction Z-score” value [1, 17] was 0.42 ± 0.9, the “promoter activity interaction Z-score” value [1, 18] was -0.311 ± 0.072 and the “promoter activity interaction Z-score” value [1, 19] was -0.148 ± 0.096. The “promoter activity interaction Z-score” value [1, 20] was -0.274 ± 0.025, the “promoter activity interaction Z-score” value [1, 21] was -1.6 ± 0.042 and the “promoter activity interaction Z-score” value [1, 22] was -0.154 ± 0.33. The “promoter activity interaction Z-score” value [1, 23] was 0.212 ± 0.064, the “promoter activity interaction Z-score” value [2, 8] was -0.109 ± 0.032 and the “promoter activity interaction Z-score” value [2, 9] was -0.16 ± 0.041. For the same molecule, the “promoter activity interaction Z-score” value [2, 10] was -0.227 ± 0.0043, the “promoter activity interaction Z-score” value [2, 11] was -0.0693 ± 0.13 and the “promoter activity interaction Z-score” value [2, 12] was 0.0203 ± 0.031. For the same molecule, the “promoter activity interaction Z-score” value [2, 13] was -0.118 ± 0.093, the “promoter activity interaction Z-score” value [2, 14] was 0.021 ± 0.12 and the “promoter activity interaction Z-score” value [2, 15] was -0.0591 ± 0.15. For the same molecule, the “promoter activity interaction Z-score” value [2, 16] was -0.2 ± 0.023, the “promoter activity interaction Z-score” value [2, 17] was -0.394 ± 0.27 and the “promoter activity interaction Z-score” value [2, 18] was -0.171 ± 0.25. For the same molecule, the “promoter activity interaction Z-score” value [2, 19] was -0.214 ± 0.072, the “promoter activity interaction Z-score” value [2, 20] was 0.0434 ± 0.19 and the “promoter activity interaction Z-score” value [2, 21] was -0.126 ± 0.0051. For the same molecule, the “promoter activity interaction Z-score” value [2, 22] was 0.448 ± 0.33, the “promoter activity interaction Z-score” value [2, 23] was 0.448 ± 0.066 and the “promoter activity interaction Z-score” value [3, 8] was 0.00627 ± 0.0068. For the same molecule, the “promoter activity interaction Z-score” value [3, 9] was -0.0578 ± 0.08, the “promoter activity interaction Z-score” value [3, 10] was 0.0368 ± 0.11 and the “promoter activity interaction Z-score” value [3, 11] was -0.0273 ± 0.11. The “promoter activity interaction Z-score” value [3, 12] was -0.0766 ± 0.15, the “promoter activity interaction Z-score” value [3, 13] was 0.0449 ± 0.11 and the “promoter activity interaction Z-score” value [3, 14] was 0.0295 ± 0.15. The “promoter activity interaction Z-score” value [3, 15] was -0.18 ± 0.098, the “promoter activity interaction Z-score” value [3, 16] was -0.0576 ± 0.36 and the “promoter activity interaction Z-score” value [3, 17] was -0.223 ± 0.19. For the same molecule, the “promoter activity interaction Z-score” value [3, 18] was 0.0329 ± 0.18, the “promoter activity interaction Z-score” value [3, 19] was -0.198 ± 0.15 and the “promoter activity interaction Z-score” value [3, 20] was -0.5 ± 0.52. For the same molecule, the “promoter activity interaction Z-score” value [3, 21] was -0.278 ± 0.011, the “promoter activity interaction Z-score” value [3, 22] was -0.0107 ± 0.074 and the “promoter activity interaction Z-score” value [3, 23] was -0.133 ± 0.077. The “promoter activity interaction Z-score” value [4, 8] was -0.111 ± 0.025, the “promoter activity interaction Z-score” value [4, 9] was -0.439 ± 0.11 and the “promoter activity interaction Z-score” value [4, 10] was -0.492 ± 0.1. The “promoter activity interaction Z-score” value [4, 11] was 0.179 ± 0.43, the “promoter activity interaction Z-score” value [4, 12] was 0.0538 ± 0.32 and the “promoter activity interaction Z-score” value [4, 13] was 0.191 ± 0.18. For the same molecule, the “promoter activity interaction Z-score” value [4, 14] was -0.287 ± 0.12, the “promoter activity interaction Z-score” value [4, 15] was -0.23 ± 0.033 and the “promoter activity interaction Z-score” value [4, 16] was -0.24 ± 0.46. The “promoter activity interaction Z-score” value [4, 17] was -0.537 ± 0.14, the “promoter activity interaction Z-score” value [4, 18] was -0.409 ± 0.18 and the “promoter activity interaction Z-score” value [4, 19] was -0.158 ± 0.26. The “promoter activity interaction Z-score” value [4, 20] was -0.753 ± 0.55, the “promoter activity interaction Z-score” value [4, 21] was -2.18 ± 0.79 and the “promoter activity interaction Z-score” value [4, 22] was -0.598 ± 0.51. For the same molecule, the “promoter activity interaction Z-score” value [4, 23] was -2.53, the “promoter activity interaction Z-score” value [5, 8] was -0.219 ± 0.23 and the “promoter activity interaction Z-score” value [5, 9] was -0.756 ± 0.2. For the same molecule, the “promoter activity interaction Z-score” value [5, 10] was -0.209 ± 0.28, the “promoter activity interaction Z-score” value [5, 11] was -0.0836 ± 0.31 and the “promoter activity interaction Z-score” value [5, 12] was -0.0844 ± 0.072. The “promoter activity interaction Z-score” value [5, 13] was 0.0702 ± 0.056, the “promoter activity interaction Z-score” value [5, 14] was 0.0668 ± 0.073 and the “promoter activity interaction Z-score” value [5, 15] was -0.0496 ± 0.19. The “promoter activity interaction Z-score” value [5, 16] was 0.227 ± 0.29, the “promoter activity interaction Z-score” value [5, 17] was -0.466 ± 0.095 and the “promoter activity interaction Z-score” value [5, 18] was 0.0502 ± 0.2. For the same molecule, the “promoter activity interaction Z-score” value [5, 19] was -0.0174 ± 0.097, the “promoter activity interaction Z-score” value [5, 20] was -1.42 ± 0.066 and the “promoter activity interaction Z-score” value [5, 21] was -2.06 ± 1.6. For the same molecule, the “promoter activity interaction Z-score” value [5, 22] was -1.76 ± 0.19, the “promoter activity interaction Z-score” value [5, 23] was -2.39 ± 0.34 and the “promoter activity interaction Z-score” value [6, 8] was 0.251 ± 0.06. For the same molecule, the “promoter activity interaction Z-score” value [6, 9] was -0.00348 ± 0.14, the “promoter activity interaction Z-score” value [6, 10] was 0.17 ± 0.16 and the “promoter activity interaction Z-score” value [6, 11] was 0.0148 ± 0.24. For the same molecule, the “promoter activity interaction Z-score” value [6, 12] was 0.182 ± 0.044, the “promoter activity interaction Z-score” value [6, 13] was 0.121 ± 0.06 and the “promoter activity interaction Z-score” value [6, 14] was 0.225 ± 0.25. The “promoter activity interaction Z-score” value [6, 15] was 0.066 ± 0.3, the “promoter activity interaction Z-score” value [6, 16] was -0.0447 ± 0.15 and the “promoter activity interaction Z-score” value [6, 17] was -0.225 ± 0.1. The “promoter activity interaction Z-score” value [6, 18] was -0.0284 ± 0.17, the “promoter activity interaction Z-score” value [6, 19] was -0.179 ± 0.2 and the “promoter activity interaction Z-score” value [6, 20] was -0.209 ± 0.042. The “promoter activity interaction Z-score” value [6, 21] was -0.312 ± 0.071, the “promoter activity interaction Z-score” value [6, 22] was -0.223 ± 0.19 and the “promoter activity interaction Z-score” value [6, 23] was 0.193 ± 0.17. The “promoter activity interaction Z-score” value [7, 8] was 0.0259 ± 0.64, the “promoter activity interaction Z-score” value [7, 9] was 0.293 ± 0.38 and the “promoter activity interaction Z-score” value [7, 10] was -0.312 ± 0.38. For the same molecule, the “promoter activity interaction Z-score” value [7, 11] was -0.0825 ± 0.76, the “promoter activity interaction Z-score” value [7, 12] was 0.373 ± 1.2 and the “promoter activity interaction Z-score” value [7, 13] was 0.241 ± 0.74. The “promoter activity interaction Z-score” value [7, 14] was -0.132 ± 1.1, the “promoter activity interaction Z-score” value [7, 15] was -0.287 ± 1.4 and the “promoter activity interaction Z-score” value [7, 16] was 0.132 ± 0.29. For the same molecule, the “promoter activity interaction Z-score” value [7, 17] was -0.365 ± 0.46, the “promoter activity interaction Z-score” value [7, 18] was -0.311 ± 0.89 and the “promoter activity interaction Z-score” value [7, 19] was 0.17 ± 0.82. For the same molecule, the “promoter activity interaction Z-score” value [7, 20] was -0.425 ± 1.4, the “promoter activity interaction Z-score” value [7, 21] was -0.436 ± 0.19 and the “promoter activity interaction Z-score” value [7, 22] was 0.622 ± 1.5. For the same molecule, the “promoter activity interaction Z-score” value [7, 23] was -0.234 ± 0.026.
